# The full data set covers some 7,900 targets. This sample favours those with a hit. About 0.6% of all pairs of compound and target were hits. Values without a mark were called inactive.
# Experiments:
# Assay in all cases: log2 fold change, soluble protein after heating vs DMSO (PISA); higher = thermal stabilisation; K562 cells, 10 uM, 30 min; active = over 0.2 and 3.5 SD of the protein, either way, in both replicates (recomputed)
# [1] = compound: COC1=CC=C(C=C1)CN2C=CC3=C2C=C(C=C3)C(=O)NO
# Outline: (§1)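 For each measurement, 10 μM compound was applied for 30 min to K562 cells at 2×10^6 cells/mL. Aliquots were heated for 3 min across 48°C-58°C, pooled, and extracted in PBS with 0.5% NP-40 at 4°C; the supernatant after 21,000xg for 90 min was soluble protein. This was quantified by TMTpro 16plex LC-MS/MS with channel sums equalised, and thermal stability was reported relative to control samples from duplicates, on a log2 fold-change scale.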
# filanesib = compound: CON(C)C(=O)N1N=C(c2cc(F)ccc2F)S[C@@]1(CCCN)c1ccccc1 [filanesib]
# Outline: as §1
# zotarolimus = compound: CO[C@H]1C[C@@H]2CC[C@@H](C)[C@@](O)(O2)C(=O)C(=O)N2CCCC[C@H]2C(=O)O[C@H]([C@H](C)C[C@@H]2CC[C@H](n3cnnn3)[C@H](OC)C2)CC(=O)[C@H](C)/C=C(\C)[C@@H](O)[C@@H](OC)C(=O)[C@H](C)C[C@H](C)/C=C/C=C/C=C/1C [zotarolimus]
# Outline: as §1
# idasanutlin = compound: COc1cc(C(=O)O)ccc1NC(=O)[C@@H]1N[C@@H](CC(C)(C)C)[C@](C#N)(c2ccc(Cl)cc2F)[C@H]1c1cccc(Cl)c1F [idasanutlin]
# Outline: as §1
# alisertib = compound: COc1cc(Nc2ncc3c(n2)-c2ccc(Cl)cc2C(c2c(F)cccc2OC)=NC3)ccc1C(=O)O [alisertib]
# Outline: as §1
# [2] = compound: COc1cc2nc(-c3cc(F)ccc3O)nc(N[C@@H]3CNC[C@H]3C(C)(C)O)c2cc1OC
# Outline: as §1
# gefitinib = compound: COc1cc2ncnc(Nc3ccc(F)c(Cl)c3)c2cc1OCCCN1CCOCC1 [gefitinib]
# Outline: as §1
# [3] = compound: COc1cccc2cc(-c3nc([C@H]4CC[C@H](C(=O)O)CC4)n4ncnc(N)c34)[nH]c12
# Outline: as §1
# lapatinib = compound: CS(=O)(=O)CCNCc1ccc(-c2ccc3ncnc(Nc4ccc(OCc5cccc(F)c5)c(Cl)c4)c3c2)o1 [lapatinib]
# Outline: as §1
# pictilisib = compound: CS(=O)(=O)N1CCN(Cc2cc3nc(-c4cccc5[nH]ncc45)nc(N4CCOCC4)c3s2)CC1 [pictilisib]
# Outline: as §1
# Chain of UniProt Q13796 (Q13796 whole entry, looked up): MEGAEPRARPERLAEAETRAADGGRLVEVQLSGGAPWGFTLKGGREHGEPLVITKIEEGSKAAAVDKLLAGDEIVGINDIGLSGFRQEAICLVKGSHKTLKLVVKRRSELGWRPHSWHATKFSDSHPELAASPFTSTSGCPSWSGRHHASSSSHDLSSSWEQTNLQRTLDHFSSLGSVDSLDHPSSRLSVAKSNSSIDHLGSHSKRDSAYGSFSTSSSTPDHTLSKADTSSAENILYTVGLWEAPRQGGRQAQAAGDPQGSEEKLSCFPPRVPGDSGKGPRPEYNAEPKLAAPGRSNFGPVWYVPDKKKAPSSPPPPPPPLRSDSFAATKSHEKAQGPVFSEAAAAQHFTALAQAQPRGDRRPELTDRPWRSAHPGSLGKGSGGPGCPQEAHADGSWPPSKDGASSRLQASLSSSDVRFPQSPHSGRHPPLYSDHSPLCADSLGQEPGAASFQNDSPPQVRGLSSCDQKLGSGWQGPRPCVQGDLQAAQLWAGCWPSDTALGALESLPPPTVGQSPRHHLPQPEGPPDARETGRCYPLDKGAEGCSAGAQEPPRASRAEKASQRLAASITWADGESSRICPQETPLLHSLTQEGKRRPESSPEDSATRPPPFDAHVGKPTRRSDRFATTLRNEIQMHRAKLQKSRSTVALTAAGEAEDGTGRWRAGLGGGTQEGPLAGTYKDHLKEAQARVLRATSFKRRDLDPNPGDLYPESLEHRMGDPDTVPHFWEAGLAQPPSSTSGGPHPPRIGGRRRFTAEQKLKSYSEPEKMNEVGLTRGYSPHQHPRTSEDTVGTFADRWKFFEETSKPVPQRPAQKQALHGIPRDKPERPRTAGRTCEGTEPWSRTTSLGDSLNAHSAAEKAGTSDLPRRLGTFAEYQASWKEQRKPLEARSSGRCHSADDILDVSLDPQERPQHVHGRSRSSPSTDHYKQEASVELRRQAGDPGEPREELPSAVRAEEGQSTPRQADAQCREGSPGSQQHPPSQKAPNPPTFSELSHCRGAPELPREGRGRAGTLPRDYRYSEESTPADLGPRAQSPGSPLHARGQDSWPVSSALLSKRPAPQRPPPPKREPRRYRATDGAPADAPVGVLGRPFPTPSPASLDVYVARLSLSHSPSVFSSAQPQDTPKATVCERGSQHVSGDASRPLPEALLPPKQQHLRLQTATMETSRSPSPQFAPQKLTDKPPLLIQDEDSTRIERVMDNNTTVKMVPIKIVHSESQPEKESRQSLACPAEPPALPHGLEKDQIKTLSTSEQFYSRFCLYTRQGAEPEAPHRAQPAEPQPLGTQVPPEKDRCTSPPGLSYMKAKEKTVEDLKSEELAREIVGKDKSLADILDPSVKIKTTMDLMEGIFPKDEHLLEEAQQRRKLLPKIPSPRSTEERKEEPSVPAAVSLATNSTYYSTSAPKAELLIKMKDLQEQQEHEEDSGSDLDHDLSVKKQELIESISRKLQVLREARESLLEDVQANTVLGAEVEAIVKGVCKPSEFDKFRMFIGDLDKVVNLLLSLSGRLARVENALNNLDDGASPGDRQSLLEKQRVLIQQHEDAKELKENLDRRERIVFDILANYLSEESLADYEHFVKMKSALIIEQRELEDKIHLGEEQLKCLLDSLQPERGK
# Chain of UniProt Q8N5L8 (Q8N5L8 whole entry, looked up): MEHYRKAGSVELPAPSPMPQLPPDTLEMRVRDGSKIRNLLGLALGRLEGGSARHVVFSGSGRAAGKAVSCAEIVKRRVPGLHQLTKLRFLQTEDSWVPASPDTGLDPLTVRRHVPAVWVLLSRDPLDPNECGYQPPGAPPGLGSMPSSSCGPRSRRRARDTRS
# Chain of UniProt Q8IXJ6 (Q8IXJ6 whole entry, looked up): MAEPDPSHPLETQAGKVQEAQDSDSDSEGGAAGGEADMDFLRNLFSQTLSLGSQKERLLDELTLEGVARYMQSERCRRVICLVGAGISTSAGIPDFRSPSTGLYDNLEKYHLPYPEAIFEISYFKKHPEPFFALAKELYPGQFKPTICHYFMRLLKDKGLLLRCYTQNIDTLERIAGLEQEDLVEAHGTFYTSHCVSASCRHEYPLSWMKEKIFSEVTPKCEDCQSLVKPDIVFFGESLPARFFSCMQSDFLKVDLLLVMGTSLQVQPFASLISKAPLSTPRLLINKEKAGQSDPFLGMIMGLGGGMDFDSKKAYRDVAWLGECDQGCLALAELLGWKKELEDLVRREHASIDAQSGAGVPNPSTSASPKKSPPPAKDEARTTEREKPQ
# Chain of UniProt Q5VZM2 (Q5VZM2 whole entry, looked up): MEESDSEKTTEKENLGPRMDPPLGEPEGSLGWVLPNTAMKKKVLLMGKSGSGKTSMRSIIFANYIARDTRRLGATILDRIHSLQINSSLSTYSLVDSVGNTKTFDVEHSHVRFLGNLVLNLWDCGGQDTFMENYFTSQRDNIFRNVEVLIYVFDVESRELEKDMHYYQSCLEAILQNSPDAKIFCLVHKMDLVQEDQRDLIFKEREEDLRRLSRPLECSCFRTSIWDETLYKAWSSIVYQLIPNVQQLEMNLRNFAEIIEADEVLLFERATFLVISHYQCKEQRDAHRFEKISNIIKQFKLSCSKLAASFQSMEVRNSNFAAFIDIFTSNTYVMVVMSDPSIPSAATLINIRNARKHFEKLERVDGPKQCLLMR
# Chain of UniProt Q8NEM2 (Q8NEM2 whole entry, looked up): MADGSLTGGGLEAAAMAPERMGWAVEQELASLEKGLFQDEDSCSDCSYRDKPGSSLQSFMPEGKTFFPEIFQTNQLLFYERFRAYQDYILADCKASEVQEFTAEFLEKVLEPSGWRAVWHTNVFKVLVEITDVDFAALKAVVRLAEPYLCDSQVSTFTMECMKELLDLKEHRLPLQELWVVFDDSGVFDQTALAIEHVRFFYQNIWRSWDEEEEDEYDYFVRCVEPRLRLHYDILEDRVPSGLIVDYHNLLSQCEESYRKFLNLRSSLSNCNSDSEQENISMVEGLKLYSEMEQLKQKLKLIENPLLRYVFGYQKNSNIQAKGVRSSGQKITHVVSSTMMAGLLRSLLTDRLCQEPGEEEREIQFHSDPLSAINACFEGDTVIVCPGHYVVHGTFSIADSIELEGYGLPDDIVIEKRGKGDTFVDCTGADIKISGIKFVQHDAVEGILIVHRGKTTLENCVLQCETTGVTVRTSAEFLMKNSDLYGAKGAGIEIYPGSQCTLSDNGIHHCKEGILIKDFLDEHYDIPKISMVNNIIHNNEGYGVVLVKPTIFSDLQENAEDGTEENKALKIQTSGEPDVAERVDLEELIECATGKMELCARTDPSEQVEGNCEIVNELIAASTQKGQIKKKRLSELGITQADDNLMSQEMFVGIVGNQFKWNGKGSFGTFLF
# Chain of UniProt O75446 (O75446 whole entry, looked up): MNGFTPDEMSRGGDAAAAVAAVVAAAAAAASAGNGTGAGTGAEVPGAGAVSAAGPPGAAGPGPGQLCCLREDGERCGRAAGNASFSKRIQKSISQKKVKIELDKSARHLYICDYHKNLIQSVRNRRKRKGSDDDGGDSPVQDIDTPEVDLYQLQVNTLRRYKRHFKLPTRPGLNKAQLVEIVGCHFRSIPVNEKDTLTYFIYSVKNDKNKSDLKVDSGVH
# Chain of UniProt Q9H6H4 (Q9H6H4 whole entry, looked up): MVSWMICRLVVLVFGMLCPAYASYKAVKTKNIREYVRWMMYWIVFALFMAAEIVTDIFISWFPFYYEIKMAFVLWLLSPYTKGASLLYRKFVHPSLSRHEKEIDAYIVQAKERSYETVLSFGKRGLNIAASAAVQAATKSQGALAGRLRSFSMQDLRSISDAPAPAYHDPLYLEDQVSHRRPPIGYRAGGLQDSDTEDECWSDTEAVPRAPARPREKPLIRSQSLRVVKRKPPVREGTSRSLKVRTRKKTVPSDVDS
# Chain of UniProt Q9NPQ8 (Q9NPQ8 whole entry, looked up): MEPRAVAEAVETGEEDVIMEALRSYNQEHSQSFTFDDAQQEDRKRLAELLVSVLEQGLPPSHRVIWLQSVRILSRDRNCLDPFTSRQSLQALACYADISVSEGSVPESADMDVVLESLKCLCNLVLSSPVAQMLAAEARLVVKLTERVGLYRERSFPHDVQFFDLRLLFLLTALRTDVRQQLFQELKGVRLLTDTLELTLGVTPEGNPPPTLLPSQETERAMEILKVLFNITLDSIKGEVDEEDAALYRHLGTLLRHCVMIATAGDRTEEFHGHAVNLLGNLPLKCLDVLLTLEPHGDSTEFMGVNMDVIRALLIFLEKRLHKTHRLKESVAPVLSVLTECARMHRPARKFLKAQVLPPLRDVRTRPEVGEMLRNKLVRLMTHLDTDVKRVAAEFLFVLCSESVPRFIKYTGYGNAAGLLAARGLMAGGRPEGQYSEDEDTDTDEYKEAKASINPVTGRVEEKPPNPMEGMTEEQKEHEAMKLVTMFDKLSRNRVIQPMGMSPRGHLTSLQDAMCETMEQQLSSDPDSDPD
# Chain of UniProt O75792 (O75792 whole entry, looked up): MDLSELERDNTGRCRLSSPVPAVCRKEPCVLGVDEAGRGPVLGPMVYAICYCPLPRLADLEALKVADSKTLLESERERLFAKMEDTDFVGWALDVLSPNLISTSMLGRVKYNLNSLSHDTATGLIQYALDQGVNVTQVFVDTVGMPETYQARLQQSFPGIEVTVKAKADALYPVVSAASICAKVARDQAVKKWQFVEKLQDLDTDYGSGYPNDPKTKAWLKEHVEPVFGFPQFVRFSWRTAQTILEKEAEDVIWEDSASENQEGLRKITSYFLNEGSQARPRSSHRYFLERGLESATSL
# Chain of UniProt Q9H082 (Q9H082 whole entry, looked up): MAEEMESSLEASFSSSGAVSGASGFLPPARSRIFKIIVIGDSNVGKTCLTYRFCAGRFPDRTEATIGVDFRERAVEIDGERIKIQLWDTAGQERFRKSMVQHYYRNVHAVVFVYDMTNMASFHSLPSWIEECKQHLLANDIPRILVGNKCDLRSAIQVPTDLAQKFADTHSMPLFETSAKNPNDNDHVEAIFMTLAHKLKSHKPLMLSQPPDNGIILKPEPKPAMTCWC
Target,log2 fold change [1],log2 fold change (filanesib),log2 fold change (zotarolimus),log2 fold change (idasanutlin),log2 fold change (alisertib),log2 fold change [2],log2 fold change (gefitinib),log2 fold change [3],log2 fold change (lapatinib),log2 fold change (pictilisib)
RAC3 (UniProt P60763),0.025,0.031,0.125,0.017,-0.038,-0.067,0.017,0.026,0.061,0.071
ROR2 (UniProt Q01974),-0.172,-0.017,0.082,0,-0.013,0.022,0.009,0.012,0.021,-0.079
SHROOM2 (UniProt Q13796),0.417,0.066,0.02,-0.045,-0.027,0.237,0.056,0.009,-0.188,0.226
RIC8A isoform 3 (UniProt Q9NPQ8),-0.007,-0.046,-0.058,-0.032,0.159,-0.095,0.043,0.009,0.001,-0.002
RNASEH2A (UniProt O75792),0.029,-0.005,0.034,-0.007,-0.016,0.049,-0.013,0.031,-0.029,0.234
RPP25L (UniProt Q8N5L8),0.107,0.012,-0.002,0.069,-0.093,-0.12,0.054,-0.068,0.042,-0.052
SENP6 (UniProt Q9GZR1),0.029,0.115,-0.077,0.088,-0.016,0.016,0.028,0.039,0.066,0.076
RAB33B (UniProt Q9H082),-0.104,-0.018,-0.073,0.036,0.035,0.039,0.037,0.087,0.046,0.106
REEP4 (UniProt Q9H6H4),-0.039,-0.072,-0.034,0.033,-0.07,-0.32 (active),-0.032,-0.031,0.121,-0.175
SLC12A9 (UniProt Q9BXP2),-0.022,-0.093,0.091,0.044,-0.106,0.049,-0.151,0.023,0.075,-0.121
SIRT2 (UniProt Q8IXJ6),0.083,-0.02,-0.029,0.016,0.036,-0.012,0.069,0.017,0.065,0.168
RAB3GAP2 (UniProt Q9H2M9),0,0.049,0.101,0.01,-0.056,0.009,0.017,-0.103,0.038,-0.027
RSL1D1 (UniProt O76021),-0.094,0.543,0.055,0.363,-0.202,0.181,-0.031,-0.065,0.181,-0.013
SAP30 (UniProt O75446),0.089,0.044,0.047,0.024,-0.015,-0.059,0.003,-0.095,-0.035,-0.068
SHCBP1 (UniProt Q8NEM2),-0.014,0.059,0.103,-0.023,0.134,0.102,0,-0.056,-0.13,-0.057
RPS9 (UniProt P46781),-0.036,0.237,0.032,0.098,-0.101,-0.083,-0.055,-0.211,0.084,-0.195
RRAGB (UniProt Q5VZM2),-0.018,-0.059,-0.086,-0.026,-0.054,-0.078,-0.003,0.053,0.042,0.052
